The campaign covered roughly 220,000 compounds. About 880 (0.4%) were called active. The sample holds actives, similar compounds and a random draw of the others, so the mix is not that of the screen. Values without a mark were called inactive.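 The calls were made as follows: active = cell killing above 50% in the first pass at 4 µM, then a duplicate retest at 5 µM averaging 50% or more; inactive = the rest.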

This test can be described thus: PPC-1 cell viability loss under TRAIL – PPC-1 cells, ATPLite luminescence, uHTS, TRAIL potentiator project, primary screen (AID 1443).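 Also: plate controls were cells with TRAIL plus DMSO for no effect and medium-only wells lacking cells for full effect.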 The conditions noted are these: PPC-1 cells + TRAIL, active compounds read high; at 4 µM unless noted.
As to `CC12C(=O)N(c3ccccc3)C(=O)C1C(c1ccccc1)N1CCCN12` (configuration not stated), the cell killing (% activity) was 8.2%.

For the molecule `O=C(O)COCC(=O)NCc1csc2ccc(Cl)cc12`, the cell killing (% activity) is 6.2%.

Turning to `Cn1c(-c2ccco2)nc2cc3ccccc3cc21`, the cell killing (% activity) was 89.2% [at 5 µM] (active).

In the case of `COc1ccc(OC)c(NC(=O)N[C@H](Cc2ccccc2)C(=O)NN)c1`, the cell killing (% activity) is -4.7%. Under `NS(=O)(=O)c1cccnc1Nc1cccc(Cl)c1` stands 23%; under `COCCNc1nc(-c2ccccc2)nc2c1oc1ccccc12`, 8.8%.

Take `CCOC(=O)c1cc(C)nc(S(C)(=O)=O)c1C#N`: the cell killing (% activity) is 19.4%. Under `N#C/C(=C\C1=C(N2CCOCC2)C(=C\c2ccccc2)/CC1)C(=O)Nc1ccccc1F` stands 3.4%; under `COC(C(=O)Nc1ccc(S(=O)(=O)Nc2ccc(C)c(C)c2)cc1)c1ccccc1` (configuration not stated), 19.1%. Under `CCOc1cc(NC(=O)c2ccccn2)c(OCC)cc1NC(=O)c1ccc(OC)cc1` stands 6.2%.

On to `Cc1ccc(SCC(=O)c2sc(-c3ccccc3)nc2C)cc1`, for which the cell killing (% activity) was 8.5%. Under `Cc1n[nH]c(=O)nc1N/N=C/c1cccs1` stands 12.1%. Under `O=C(N/N=C/c1cc([N+](=O)[O-])ccc1O)/C(=C\c1cccs1)NC(=O)c1ccccc1` stands 8.1%; under `O=C(c1ccc(F)cc1)n1c(=S)nc2ccccn21`, 81.3% [at 5 µM] (active).

On to `Oc1ccc(-c2[nH]ncc2-c2nc3ccccc3s2)c(O)c1`, for which the cell killing (% activity) was 14.3%.

As to `Cn1cnc([N+](=O)[O-])c1Sc1n[nH]c(N)n1`, the cell killing (% activity) is -16.4%. Under `c1c2c(cc3sc(N4CCCCC4)nc13)OCCO2` stands 65.8% (active); under `O=C(CCS(=O)(=O)c1ccccc1Cl)Nc1ccc(S(=O)(=O)Nc2ncccn2)cc1`, 1.8%. `COc1ccc(Cl)cc1NC(=O)Cn1nc(-c2ccc(C)cc2)n(C)c1=S`: the cell killing (% activity) was 14.2%.

Consider `O=C(Nc1ccccc1)C1CC(=O)n2c(nc3ccccc32)N1` (configuration not stated), for which the cell killing (% activity) is 1.1%.

As to `CCOC(=O)c1sc(NC(=O)CSc2nc3c(c(=O)n2-c2ccccc2)SCC3)c(C(=O)OCC)c1C`, the cell killing (% activity) was 5.5%.

Regarding `COc1ccc(C(=O)ON=C2c3ccccc3-c3ccccc32)cc1OC`, the cell killing (% activity) was 8.6%. Under `COc1ccc(C(=O)/C=C/Nc2ccccn2)cc1` stands 74.5% [at 5 µM] (active).

On to `CCc1ccccc1NC(=O)CSc1nnc(-c2ccncc2)o1`, for which the cell killing (% activity) was -4.8%.

Turning to `Cc1cc(-n2cnc(-c3cn(C)nc3C)n2)no1`, the cell killing (% activity) was -10.4%. Under `CCOc1ccc(CN2CCN(Cc3ccon3)CC2CCO)cc1` (configuration not stated) stands 8.1%. Under `CC(C)n1cnc2c(Nc3cccc(Cl)c3)nc(N(CCO)CCCO)nc21` stands 8.8%. Under `O=c1cnnc(Nc2ccccc2)[nH]1` stands 30.6%; under `COc1cccc(/C=C/c2ccc3ccccc3n2)c1OC(C)=O`, 70.3% [at 5 µM] (active).

Consider `COc1ccc(/C=N/Nc2nc3ccccc3o2)cc1OC`, for which the cell killing (% activity) was 33%.

Take `O=C(Oc1ccccc1)c1ccc2nccnc2c1`: the cell killing (% activity) was 25.8%.

For `COC(=O)C(=Nc1ccccc1)/C(C(=O)C(=O)N(C)c1ccccc1)=C(\O)c1ccc(Cl)cc1`, the cell killing (% activity) is -15.5%.

For `NS(=O)(=O)c1ccc(NC(=S)Nc2ccc(Br)c(Cl)c2)cc1`, the cell killing (% activity) is 12%. `COc1ccc(C2=Nc3cc(C)ccc3OC2)cc1`: the cell killing (% activity) is 52.1% (active). Under `O=C(Nc1ccc(S(=O)(=O)Nc2nccs2)cc1)c1cccc(S(=O)(=O)N2CCOCC2)c1` stands 10.1%; under `O=C(COC(=O)c1ccc(Cl)nc1)NCc1ccc2c(c1)OCO2`, -2.9%. Under `Fc1ccccc1Cc1ccc(Cl)nn1` stands 22.4%; under `CCOc1cccc(/C=C/c2ccc3ccccc3n2)c1OC(C)=O`, 49.3%; under `Cc1nc(-c2ccc(Cl)cc2)sc1C(=O)NN`, 59.4% [at 5 µM] (active).

With `Nc1nc(NCC2CCCO2)nc(Nc2ccccc2F)c1[N+](=O)[O-]` (configuration not stated), the cell killing (% activity) was 2.1%. Under `Nc1ncc(-c2cc3ccccc3oc2=O)s1` stands 11.4%; under `Cc1nc2cc(NC(=O)NC3CC3)ccc2n1C`, 14.9%.

Values taken from PubChem BioAssay AID1443 (Sanford-Burnham Center for Chemical Genomics, 2008).
